This is an account of results in PubChem BioAssay (EPA / NIEHS).

By AC50 is commonly meant the midpoint of the concentration-response curve, whichever way the signal moves.

Details in all cases: mRNA level, 48 h; actives raise or lower the signal
Read-out in assay [1]: matrix metalloproteinase-10 (MMP10), MMP10 (gene 4319)
Nature of the assay: LTEA_HepaRG_MMP10: Life Technologies and Expression Analysis (LTEA) Assay for matrix metalloproteinase-10 (MMP10) using HepaRG (AID 2283517). In a few lines: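 In differentiated HepaRG cultures kept in 0.5% DMSO, test chemicals act for 48 h over an eight-point range with a top dose of 100 uM. Expression is then quantified by TaqMan RT-PCR against ACTB, GAPDH and POLR2A.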

Read-out in assay [2]: MYC, MYC (gene 4609)
The experiment in a line: LTEA_HepaRG_MYC: Life Technologies and Expression Analysis (LTEA) Assay for MYC using HepaRG (AID 2283518). In a few lines:
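Expression changes were scored by TaqMan qRT-PCR with ACTB, GAPDH and POLR2A normalization. Cultures in serum-free induction medium received duplicate 8-point concentration series, highest 100 uM, for 48 h; DMSO (0.5%) served as baseline.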

Read-out in assay [3]: matrix metalloproteinase-3 (MMP3), MMP3 (gene 4314)
Nature of the assay: LTEA_HepaRG_MMP3: Life Technologies and Expression Analysis (LTEA) Assay for matrix metalloproteinase-3 (MMP3) using HepaRG (AID 2283519). The essentials:
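Human liver HepaRG cultures received chemicals (top concentration 100 uM, 0.5% DMSO) for 48 h in duplicate. MMP3 mRNA induction or loss was then assessed via TaqMan qRT-PCR with housekeeping-gene normalisation.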

Read-out in assay [4]: Paternally Expressed 10 (PEG10), PEG10 (gene 23089)
Nature of the assay: LTEA_HepaRG_PEG10: Life Technologies and Expression Analysis (LTEA) Assay for Paternally Expressed 10 (PEG10) using HepaRG (AID 2283520).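 On AC50: differentiated HepaRG human liver cells in serum-free induction medium with 0.5% DMSO; PEG10 transcript by qRT-PCR normalised to ACTB GAPDH and POLR2A.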 The essentials: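 qRT-PCR read-out: PEG10 mRNA normalised to three housekeeping genes, fitted bidirectionally against 0.5% DMSO vehicle. HepaRG cells received test chemicals for 48 h in serum-free induction medium, 8 points, top 100 uM, half-log steps.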

Read-out in assay [5]: Nuclear factor NF-kappa-B p105 subunit (Homo sapiens) (UniProt P19838)
The experiment in a line: LTEA_HepaRG_NFKB1: Life Technologies and Expression Analysis (LTEA) Assay for Nuclear Factor Kappa B Subunit 1 (NFKB1) using HepaRG (AID 2283521).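 Further: differentiated human HepaRG liver cells in serum-free induction medium; TaqMan qRT-PCR transcript normalised to ACTB GAPDH and POLR2A housekeeping genes.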 The essentials:
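HepaRG, 48 h exposure; 8-pt half-log series from 100 uM in 0.5% DMSO; duplicates. Readout: NFKB1 mRNA by qRT-PCR (Fluidigm arrays), housekeeping-normalized. Gain/loss fit vs DMSO baseline.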

Read-out in assay [6]: Protein phosphatase 2A (PPP2R4), PTPA (gene 5524)
The experiment in a line: LTEA_HepaRG_PPP2R4: Life Technologies and Expression Analysis (LTEA) Assay for Protein phosphatase 2A (PPP2R4) using HepaRG (AID 2283522). The essentials:
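HepaRG, 48 h exposure, 8-pt half-log series from 100 uM, 0.5% DMSO vehicle, duplicates. Readout: PPP2R4 mRNA, Fluidigm qRT-PCR, housekeeping-normalized. Bidirectional curve fit vs DMSO baseline.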

Read-out in assay [7]: Phosphatase and tensin (PTEN), PTEN (gene 5728)
The experiment in a line: LTEA_HepaRG_PTEN: Life Technologies and Expression Analysis (LTEA) Assay for Phosphatase and tensin (PTEN) using HepaRG (AID 2283523). In a few lines:
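Expression of PTEN is quantified in the human liver line HepaRG following two days of dosing (top concentration 100 uM, half-log dilutions, 0.5% DMSO). Values derive from bidirectional curve fitting relative to DMSO controls.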

Read-out in assay [8]: solute carrier (SLC22A1), SLC22A1 (gene 6580)
The experiment in a line: LTEA_HepaRG_SLC22A1: Life Technologies and Expression Analysis (LTEA) Assay for solute carrier (SLC22A1) using HepaRG (AID 2283524).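 On AC50: differentiated human HepaRG liver cells in serum-free induction medium; TaqMan qRT-PCR normalized to ACTB GAPDH and POLR2A housekeeping genes.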 In a few lines: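 Transcript induction or suppression of SLC22A1 in human HepaRG cultures is scored after 48 h chemical treatment, with DMSO (0.5%) as baseline for bidirectional fitting. Concentrations span eight half-log points topping at 100 uM.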

Read-out in assay [9]: Pyruvate Dehydrogenase Kinase 4 (PDK4), PDK4 (gene 5166)
Nature of the assay: LTEA_HepaRG_PDK4: Life Technologies and Expression Analysis (LTEA) Assay for Pyruvate Dehydrogenase Kinase 4 (PDK4) using HepaRG (AID 2283525). The essentials:
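Eight-point, half-log concentration series (max 100 uM, 0.5% DMSO) applied to differentiated HepaRG cells for 48 h in duplicate. Endpoint: PDK4 mRNA induction or repression by qRT-PCR against DMSO baseline.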

Read-out in assay [10]: NAD(P)H dehydrogenase [quinone] 1 (NQO1), NQO1 (gene 1728)
Nature of the assay: LTEA_HepaRG_NQO1: Life Technologies and Expression Analysis (LTEA) Assay for NAD(P)H dehydrogenase [quinone] 1 (NQO1) using HepaRG (AID 2283526). In a few lines: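 qRT-PCR read-out (Fluidigm TaqMan), normalized to three housekeeping genes, after 48 h chemical exposure of HepaRG cells. Concentrations: eight points, top 100 uM, half-log steps, 0.5% DMSO vehicle. Gain or loss of signal fitted relative to DMSO.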

Read-out in assay [11]: Nuclear factor erythroid 2-related factor 2 (Homo sapiens) (UniProt Q16236)
The experiment in a line: LTEA_HepaRG_NFE2L2: Life Technologies and Expression Analysis (LTEA) Assay for Nuclear factor erythroid 2-related factor 2 (NFE2L2) Transcription Factor using HepaRG (AID 2283527).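 Further: TaqMan qRT-PCR transcript level normalised to ACTB GAPDH and POLR2A housekeeping genes.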 The essentials:
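Human liver HepaRG line treated in duplicate for 48 h with an eight-point series topping at 100 uM. Gene expression of NFE2L2 by qRT-PCR, bidirectionally fitted against the vehicle control.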

Read-out in assay [12]: succinate dehydrogenase complex iron sulfur subunit B (SDHB), SDHB (gene 6390)
The experiment in a line: LTEA_HepaRG_SDHB: Life Technologies and Expression Analysis (LTEA) Assay for succinate dehydrogenase complex iron sulfur subunit B (SDHB) using HepaRG (AID 2283528). In a few lines: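 Readout is SDHB transcript level by qRT-PCR, normalised to three housekeeping genes and fitted bidirectionally against 0.5% DMSO vehicle. Human HepaRG cells were treated for 48 h at up to 100 uM.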

Read-out in assay [13]: Signal transducer and activator of transcription 3 (Homo sapiens) (UniProt P40763)
The experiment in a line: LTEA_HepaRG_STAT3: Life Technologies and Expression Analysis (LTEA) Assay for Signal transducer and activator of transcription (STAT3) using HepaRG (AID 2283529). In a few lines:
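In this transcriptional endpoint, HepaRG cultures receive test chemicals at up to 100 uM for 48 h, tested in duplicate. STAT3 mRNA is normalized to ACTB, GAPDH and POLR2A.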

Read-out in assay [14]: solute carrier (SLCO1B1), SLCO1B1 (gene 10599)
The experiment in a line: LTEA_HepaRG_SLCO1B1: Life Technologies and Expression Analysis (LTEA) Assay for solute carrier (SLCO1B1) using HepaRG (AID 2283530). In a few lines: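 Human HepaRG cultures treated for 48 h with an eight-concentration half-log series topping at 100 uM; SLCO1B1 measured by qRT-PCR and fitted bidirectionally relative to DMSO.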

Read-out in assay [15]: sulfotransferase 2A1 (SULT2A1), SULT2A1 (gene 6822)
Nature of the assay: LTEA_HepaRG_SULT2A1: Life Technologies and Expression Analysis (LTEA) Assay for sulfotransferase 2A1 (SULT2A1) using HepaRG (AID 2283531). In a few lines:
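Gene-expression endpoint in a human liver cell line: SULT2A1 mRNA change after 48 h chemical treatment, curves fitted in both directions relative to 0.5% DMSO vehicle. Concentrations spanned eight half-log steps from 100 uM.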

Read-out in assay [16]: Transforming Growth Factor (TGFA), TGFA (gene 7039)
The experiment in a line: LTEA_HepaRG_TGFA: Life Technologies and Expression Analysis (LTEA) Assay for Transforming Growth Factor (TGFA) using HepaRG (AID 2283532). In a few lines: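 Gene expression of TGFA was quantified by qRT-PCR after human HepaRG cells were treated for 48 h with test chemicals (eight concentrations, highest 100 uM, 0.5% DMSO). Activity in either direction was fitted relative to DMSO.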

Read-out in assay [17]: Transforming Growth Factor (TGFB1), TGFB1 (gene 7040)
Nature of the assay: LTEA_HepaRG_TGFB1: Life Technologies and Expression Analysis (LTEA) Assay for Transforming Growth Factor (TGFB1) Transporter using HepaRG (AID 2283533). In a few lines:
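Eight-point concentration-response (max 100 uM, half-log) in HepaRG under serum-free induction conditions, 48 h. TGFB1 mRNA by qRT-PCR, housekeeping-normalized.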

Read-out in assay [18]: TIMP1, TIMP1 (gene 7076)
Nature of the assay: LTEA_HepaRG_TIMP1: Life Technologies and Expression Analysis (LTEA) Assay for TIMP1 using HepaRG (AID 2283534).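 Further: TaqMan qRT-PCR signal normalized to ACTB GAPDH and POLR2A housekeeping genes.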 The essentials: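 TIMP1 induction or repression in HepaRG cells after 48 h chemical exposure (eight concentrations, highest 100 uM), assessed by normalized qRT-PCR with bidirectional fitting to DMSO controls.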

Read-out in assay [19]: Tumor necrosis factor receptor 1 (TNFRSF1A), TNFRSF1A (gene 7132)
The experiment in a line: LTEA_HepaRG_TNFRSF1A: Life Technologies and Expression Analysis (LTEA) Assay for Tumor necrosis factor receptor 1 (TNFRSF1A) using HepaRG (AID 2283535). The essentials: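 Assay uses 48 h chemical treatment of differentiated HepaRG monolayers, tested in duplicate at eight concentrations from 100 uM downward in 0.5% DMSO. mRNA is normalized to ACTB, GAPDH and POLR2A, with induction or suppression fitted relative to vehicle.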

Read-out in assay [20]: Thyroid Hormone Responsive (THRSP), THRSP (gene 7069)
Nature of the assay: LTEA_HepaRG_THRSP: Life Technologies and Expression Analysis (LTEA) Assay for Thyroid Hormone Responsive (THRSP) using HepaRG (AID 2283536). The essentials:
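Cell model: human HepaRG, approx. 100,000 cells/well, 0.5% DMSO vehicle. Exposure lasts 48 h; phenobarbital 1 mM serves as induction positive control. Gene expression is measured by qRT-PCR against three endogenous control genes.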

Activity calls are given as the source filed them. How the source made its calls: active means hit-call score of the fitted dose curve at least 0.9, where 1 is the maximum; inactive means score below 0.9.

Nuclear factor NF-kappa-B p105 subunit (Homo sapiens), sequence (P19838 whole entry, looked up): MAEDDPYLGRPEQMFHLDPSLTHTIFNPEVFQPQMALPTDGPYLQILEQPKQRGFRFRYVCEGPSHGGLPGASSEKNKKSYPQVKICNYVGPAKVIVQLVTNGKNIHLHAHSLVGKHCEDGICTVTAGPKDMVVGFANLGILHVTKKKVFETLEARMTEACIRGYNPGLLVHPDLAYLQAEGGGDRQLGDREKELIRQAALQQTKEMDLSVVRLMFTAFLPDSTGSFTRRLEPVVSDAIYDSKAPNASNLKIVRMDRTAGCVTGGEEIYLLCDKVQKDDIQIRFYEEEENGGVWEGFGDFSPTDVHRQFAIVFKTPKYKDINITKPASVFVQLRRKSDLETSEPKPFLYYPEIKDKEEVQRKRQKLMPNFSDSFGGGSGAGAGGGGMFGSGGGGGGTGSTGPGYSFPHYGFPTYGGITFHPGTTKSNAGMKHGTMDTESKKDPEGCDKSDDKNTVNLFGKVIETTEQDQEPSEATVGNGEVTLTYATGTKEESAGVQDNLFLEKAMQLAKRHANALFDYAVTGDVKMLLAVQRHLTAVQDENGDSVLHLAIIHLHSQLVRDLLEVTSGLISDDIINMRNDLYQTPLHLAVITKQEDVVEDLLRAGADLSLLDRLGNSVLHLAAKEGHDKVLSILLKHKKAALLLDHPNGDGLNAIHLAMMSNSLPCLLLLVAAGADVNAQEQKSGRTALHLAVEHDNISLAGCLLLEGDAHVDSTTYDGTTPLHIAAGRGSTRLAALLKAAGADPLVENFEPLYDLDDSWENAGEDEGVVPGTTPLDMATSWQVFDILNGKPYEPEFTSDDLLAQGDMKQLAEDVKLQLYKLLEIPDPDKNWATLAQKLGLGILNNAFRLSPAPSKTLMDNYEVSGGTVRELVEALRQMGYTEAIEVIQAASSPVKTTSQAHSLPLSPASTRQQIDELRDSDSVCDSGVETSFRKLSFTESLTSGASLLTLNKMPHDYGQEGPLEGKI
Nuclear factor erythroid 2-related factor 2 (Homo sapiens), sequence (Q16236 whole entry, looked up): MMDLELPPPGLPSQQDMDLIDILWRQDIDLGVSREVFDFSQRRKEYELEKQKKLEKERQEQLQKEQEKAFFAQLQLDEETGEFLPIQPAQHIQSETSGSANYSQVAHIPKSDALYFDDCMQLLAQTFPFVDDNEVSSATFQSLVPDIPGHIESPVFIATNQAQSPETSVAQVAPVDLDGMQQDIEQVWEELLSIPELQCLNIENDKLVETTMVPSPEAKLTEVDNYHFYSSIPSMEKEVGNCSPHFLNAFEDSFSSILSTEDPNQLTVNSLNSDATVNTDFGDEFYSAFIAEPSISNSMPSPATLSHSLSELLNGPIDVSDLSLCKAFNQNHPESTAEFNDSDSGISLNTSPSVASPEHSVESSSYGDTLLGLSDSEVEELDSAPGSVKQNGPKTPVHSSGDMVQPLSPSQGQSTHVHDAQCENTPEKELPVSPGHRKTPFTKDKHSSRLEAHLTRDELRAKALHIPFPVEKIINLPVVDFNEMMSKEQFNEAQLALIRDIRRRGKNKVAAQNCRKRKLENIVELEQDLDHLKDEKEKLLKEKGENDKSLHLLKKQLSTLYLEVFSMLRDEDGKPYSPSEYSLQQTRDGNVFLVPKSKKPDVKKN
Signal transducer and activator of transcription 3 (Homo sapiens), sequence (P40763 whole entry, looked up): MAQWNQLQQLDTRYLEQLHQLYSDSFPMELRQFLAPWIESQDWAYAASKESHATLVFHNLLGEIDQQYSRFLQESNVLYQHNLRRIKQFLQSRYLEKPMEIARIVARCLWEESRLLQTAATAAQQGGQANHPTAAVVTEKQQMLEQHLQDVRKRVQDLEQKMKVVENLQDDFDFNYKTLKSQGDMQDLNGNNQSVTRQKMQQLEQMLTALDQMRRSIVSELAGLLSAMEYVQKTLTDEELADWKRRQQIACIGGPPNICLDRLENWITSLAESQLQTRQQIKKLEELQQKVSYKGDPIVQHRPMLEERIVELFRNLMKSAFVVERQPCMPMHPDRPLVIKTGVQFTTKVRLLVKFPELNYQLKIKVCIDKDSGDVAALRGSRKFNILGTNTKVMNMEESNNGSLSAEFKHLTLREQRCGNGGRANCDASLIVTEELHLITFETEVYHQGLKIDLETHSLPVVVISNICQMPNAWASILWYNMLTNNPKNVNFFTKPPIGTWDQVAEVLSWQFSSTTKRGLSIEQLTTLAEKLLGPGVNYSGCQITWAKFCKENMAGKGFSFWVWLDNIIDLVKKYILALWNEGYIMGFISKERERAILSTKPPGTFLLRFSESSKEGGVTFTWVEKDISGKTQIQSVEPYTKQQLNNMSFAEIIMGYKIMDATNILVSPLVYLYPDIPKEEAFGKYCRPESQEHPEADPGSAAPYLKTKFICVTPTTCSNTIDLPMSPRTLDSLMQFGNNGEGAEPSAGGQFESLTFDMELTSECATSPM

`NC(=O)Cn1c(=O)cc(CCN2CCN(c3nccc4sccc34)CC2)c2ccc(F)cc21`: the compound was called inactive in assay [1], in [2], in assay [3], in assay [5], in [6] and in assay [7]. The compound was classed as inactive in assay [8], in assay [9], in [10], in [11], in [12] and in assay [13]. Besides, the compound was classed as inactive in [14], in [15], in assay [16], in [18] and in assay [19]. Moreover, the half-maximal activity concentration (AC50) in assay [4] was 50 µM (active); in [17], 39.1 µM (active); in assay [20], 50 µM (active).
In the case of `Cc1cc(=O)[nH]c(=S)[nH]1`, the compound was called inactive in [1], in assay [2], in assay [3], in assay [4], in assay [5] and in [6]. In addition, the compound was called inactive in assay [7], in [8], in [9], in [10], in [11] and in assay [12]. Besides, the outcome in [13], in [14], in [15], in assay [16], in assay [17] and in assay [18] was inactive. The compound was called inactive in assay [19] and in [20].
`CC(CO)OC(C)CO` (stereo not given) (tested in a mixture with another compound): the call in assay [1], in assay [2], in assay [3], in [4], in assay [5] and in assay [6] was inactive. In addition, the compound was called inactive in assay [7], in assay [8], in assay [9], in assay [10], in assay [11] and in assay [12]. Also, the compound was classed as inactive in [13], in assay [14], in assay [15], in assay [16], in assay [17] and in [18]. For the same compound, the compound was called inactive in assay [19] and in assay [20].
With `CCCCCCCCCCC`, the call in assay [1], in assay [2], in [3], in assay [4], in assay [5] and in assay [6] was inactive. Moreover, the call in assay [7], in [8], in [9], in assay [10], in assay [11] and in assay [12] was inactive. Further, the outcome in [13], in [14], in [15], in assay [16], in [17] and in [18] was inactive. Further, the call in assay [19] and in assay [20] was inactive.
Take `Clc1cc(Cl)c(Cl)cc1Cl`: the compound was called inactive in [1], in assay [2], in [3], in assay [4], in assay [5] and in assay [6]. The compound was called inactive in assay [7], in assay [8], in assay [9], in [10], in assay [11] and in assay [12]. Also, the outcome in [13], in assay [14], in assay [15], in assay [16], in [17] and in [18] was inactive. The compound was called inactive in assay [19] and in assay [20].
Take `CN1CCN(Cc2cc(-c3ccc4[nH]c(=O)oc4c3)co2)[C@@H](c2ccc(F)cc2)C1`: the call in [1], in assay [2], in assay [3], in [5], in assay [6] and in assay [7] was inactive. In addition, the outcome in [10], in assay [11], in assay [12], in assay [13], in assay [14] and in assay [15] was inactive. Further, the compound was called inactive in [16], in assay [18], in [19] and in assay [20]. In addition, the AC50 was 82.7 µM (active) in [4], 50 µM (active) in assay [8], 88.5 µM (active) in assay [9] and 62 µM (active) in [17].
